Source: PubChem BioAssay
Values joined by “and” are separate entries in the source; they are usually repeats but may differ in a detail not shown here. Identical values can stand only once. Results filed as inconclusive are left out. Active and inactive are the calls of the source.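 How the source made its calls, unless noted: active means thallium flux through the channel raised or lowered by more than 3 SD from vehicle-only wells, actives on both sides; inactive means the rest.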

Columns and labels:
[1] = tested on: Hepatitis C virus NS3 helicase; test: HCV NS3 helicase inhibitors, primary screen, biochemical, fluorescence polarization, LOPAC1280 library (AID 687035; in the data active means inhibition above about 37%); settings: Purified HCV NS3 helicase, Cy5-dT15 ssDNA binding fluorescence polarization; stronger effect = higher value; concentration not given here
[2] = Cy5 fluorescence quenching or enhancement artefacts, artefact control for HCV NS3 helicase inhibitor project, biochemical, LOPAC1280 (AID 687037; call rule not given here); settings: Cy5-DNA-NS3h complex fluorescence interference counterscreen
[3] = tested on: Neuropilin-2 / VEGF-C interaction (human); test: inhibitors of NRP2–VEGF-C binding, biochemical, microplate binding format, z-score (AID 743281; call rule not given here); settings: microplate NRP2/VEGF-C binding assay; stronger effect = lower value
[4] = modulation of C. elegans fzo-1 (AID 1259413; call rule not given here;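 further: fzo-1 mutant C. elegans worms in liquid wells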); settings: C. elegans fzo-1 modulator screen, mean read-out; stronger effect = higher value
[5] = differential killing of epithelial or mesenchymal cells, primary screen, imaging, PC-3E GFP, TEM4-18 mCherry, co-culture (AID 1345086;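 active means compounds killing one labelled cell type while sparing the other, by normalised counts and ratio limits, not self-fluorescent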;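 on all read-outs here: cells exposed to compound for 72 h before imaging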;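 on red/green cell ratio (normalised): normalised mesenchymal count divided by normalised epithelial count so high means epithelial killing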); settings: imaging cell counts, at 1 µM; for red/green cell ratio (normalised): actives lie on both sides
[6] = growth inhibition of DIPG glioma cells, dose response, cell-based, JHH-DIPG-1, MIPE4.0, CellTiter-Glo, qHTS (AID 1347062; cut-off not given, nearly all actives have AC50 up to about 27 µM;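 further: cells exposed to compound for two days before readout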); settings: JHH-DIPG-1 viability, CellTiter-Glo ATP luminescence
[7] = growth inhibition of DIPG glioma cells, dose response, cell-based, SU-DIPG-IV, MIPE4.0, CellTiter-Glo, qHTS (AID 1347063; cut-off not given, nearly all actives have AC50 up to about 30 µM;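 further: compound exposure lasted 48 hours before the viability readout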); settings: SU-DIPG-IV viability, CellTiter-Glo ATP luminescence
[8] = modifiers of HSF1 nuclear foci, imaging, Selleck Cancer Library (AID 1347162; in the data active means plate-normalised HSF1 focus index below about 0.46); settings: human cells, at 10 µM; SSMD: measured here: HSF1 foci SSMD mean; cell count: measured here: cell number; plate-normalised HSF1 focus index: stronger effect = lower value
[9] = phospholipid biosynthesis inhibitors in animal cells, primary screen, cell-based, LOPAC library, screen 4 (AID 1347384; call rule not given here); settings: phospholipid biosynthesis inhibition screen, at 10 µM
[10] = survival rescue of mitochondrial mutant cells in low glucose, primary screen, MELAS cybrids, Rieske KO mouse fibroblasts, CellTiter-Glo (AID 1508586;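 active means mean z-score across replicates of 1.96 or higher in either the MELAS or the Rieske mutant cell line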;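 further: z relative to plate mean and SD of compound and empty wells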)
[11] = target: NAD(+) hydrolase SARM1 (Homo sapiens) (UniProt Q6SZW1); test: SARM1 TIR NADase inhibitors, cell lysate, NAD-Glo luminescence (AID 1508614;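 active means compound whose remaining NAD level is above about 45 nM, limit read from the data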); settings: SAM-TIR HEK293T lysate NADase, at 1 µM, stronger effect = higher value
NAD(+) hydrolase SARM1 (Homo sapiens), sequence (Q6SZW1 whole entry, looked up): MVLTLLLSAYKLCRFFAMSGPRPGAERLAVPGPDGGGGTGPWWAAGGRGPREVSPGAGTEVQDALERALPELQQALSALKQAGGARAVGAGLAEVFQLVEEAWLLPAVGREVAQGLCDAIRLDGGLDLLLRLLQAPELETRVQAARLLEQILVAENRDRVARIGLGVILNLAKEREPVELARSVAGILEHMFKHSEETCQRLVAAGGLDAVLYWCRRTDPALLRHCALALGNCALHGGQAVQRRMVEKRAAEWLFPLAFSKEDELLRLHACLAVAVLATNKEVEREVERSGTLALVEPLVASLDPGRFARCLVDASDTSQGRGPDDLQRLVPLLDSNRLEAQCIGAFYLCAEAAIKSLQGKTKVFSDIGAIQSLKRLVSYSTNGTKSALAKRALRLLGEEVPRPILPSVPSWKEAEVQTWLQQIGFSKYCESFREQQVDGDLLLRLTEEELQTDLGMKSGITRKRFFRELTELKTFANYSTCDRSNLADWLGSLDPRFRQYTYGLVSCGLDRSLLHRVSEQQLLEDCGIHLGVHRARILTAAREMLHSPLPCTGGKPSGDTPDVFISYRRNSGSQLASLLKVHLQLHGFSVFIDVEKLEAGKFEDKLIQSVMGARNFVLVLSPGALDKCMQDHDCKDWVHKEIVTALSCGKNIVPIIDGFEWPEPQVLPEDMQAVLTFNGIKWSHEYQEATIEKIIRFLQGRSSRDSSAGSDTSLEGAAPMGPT

[12] = viability rescue of complex I mutant cybrids, primary screen, cell-based, galactose medium, ATP luminescence (AID 1645843;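 active means z-score of at least 1.8 in each of two replicates, scored against plate mean and spread of sample wells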;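 further: positive z means more ATP and so rescue of galactose-driven cybrid death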); settings: complex I mutant cybrid cells, 72 h, stronger effect = higher value
[13] = tested on: F380Y/beta1; test: modulators of BK channel variants, profiling panel, selectivity assay, cell-based, U2OS BacMam, thallium flux, beta subunits (AID 1259406); settings: at 30 µM;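 further: initial slope of Thallos dye fluorescence rise after thallium is added; log ratio against the mean of 0.3% DMSO vehicle wells on the same plate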
[14] = tested on: F380Y/beta4; test: as above; settings: at 30 µM
[15] = target: Calcium-activated potassium channel subunit alpha-1 (Homo sapiens) + Leucine-rich repeat-containing protein 26 (Homo sapiens) (UniProt Q12791+Q2I0M4); test: as above; settings: F380Y/Slo1WT/gamma1, at 30 µM
Calcium-activated potassium channel subunit alpha-1 (Homo sapiens) + Leucine-rich repeat-containing protein 26 (Homo sapiens), sequence (Q2I0M4 whole entry, looked up, one chain of several): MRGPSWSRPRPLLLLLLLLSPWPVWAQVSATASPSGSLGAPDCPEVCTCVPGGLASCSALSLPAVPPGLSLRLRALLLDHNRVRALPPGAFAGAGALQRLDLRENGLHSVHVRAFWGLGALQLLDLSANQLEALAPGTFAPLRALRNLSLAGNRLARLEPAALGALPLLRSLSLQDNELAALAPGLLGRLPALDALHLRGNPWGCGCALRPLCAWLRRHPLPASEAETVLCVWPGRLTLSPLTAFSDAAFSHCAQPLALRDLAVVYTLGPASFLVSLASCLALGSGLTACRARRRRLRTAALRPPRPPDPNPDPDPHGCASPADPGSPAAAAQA

[16] = tested on: R275C/beta4; test: as above; settings: at 30 µM
[17] = tested on: Aerobactin synthetase IucA (Klebsiella pneumoniae); test: IucA aerobactin synthetase inhibitors, biochemical, Tocris library, absorbance (AID 1345561; call rule not given here;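 further: 100% = enzyme without compound and 0% = no enzyme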); settings: purified IucA enzyme assay, absorbance (OD) read-out; stronger effect = lower value;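 tested at 8 µM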
[18] = growth inhibition of DIPG glioma cells, dose response, cell-based, SU-DIPG-XIII, MIPE4.0, CellTiter-Glo, qHTS (AID 1347061; cut-off not given, nearly all actives have AC50 up to about 37 µM;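 further: cells exposed to compound for 48 hours before readout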); settings: SU-DIPG-XIII viability, CellTiter-Glo ATP luminescence
[19] = polyglutamine-triggered caspase-3 activation inhibitors, cell-based (AID 1583); settings: polyglutamine-induced caspase-3 activation, cell assay; stronger effect = higher value;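 tested at 10 µM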
[20] = suppressors of polyQ aggregation in yeast, 75Q-TubU reporter (AID 1593); settings: Yeast 75Q polyglutamine aggregation reporter
[21] = measured here: epithelial PC-3E GFP cell survival
[22] = measured here: mesenchymal TEM4-18 mCherry cell survival
[23] = MELAS cybrid survival, CellTiter-Glo 48 h, stronger effect = higher value
[24] = Rieske KO mouse fibroblast survival, CellTiter-Glo 72 h

## CC(O)(CS(=O)(=O)c1ccc(F)cc1)C(=O)Nc1ccc(C#N)c(C(F)(F)F)c1 (configuration not stated)
[1]
  inhibition: 0% (inactive)
[2]
  fluorescence ratio (interference): 1 (inactive)
[3]
  z-score: 0.117 (inactive)
[4]
  mean signal: 225 (inactive)
[5]
  red/green cell ratio (normalised): 1.31 (inactive)
[5]; [21]
  normalised cell number: 0.64
[5]; [22]
  normalised cell number: 0.84
[6]
  AC50: 9.35 µM (active)
[7]
  AC50: 13.2 µM (active)
[8]
  SSMD: 2.85
  cell count: 7580
  plate-normalised HSF1 focus index: 1.1 (inactive)
[9]
  outcome: inactive
[10]; [23]
  z-score: -0.358 (inactive) and -0.11 (inactive) and 0.746 (inactive)
[10]; [24]
  z-score: 0.621 and -0.29 and 0.356
[11]
  remaining NAD: 10 nM (inactive)
[12]
  z-score: -0.24 (inactive) and -0.44 (inactive) and 0.235 (inactive)
[13]
  log fold change Tl+ flux: 0.0749 (inactive)
[14]
  log fold change Tl+ flux: -0.0644 (inactive)
[15]
  log fold change Tl+ flux: 0.0529 (inactive)
[16]
  log fold change Tl+ flux: 0.0752 (inactive)

## Cc1csc2sc(C=C(C#N)C#N)c(C)c12
[13]
  log fold change Tl+ flux: -0.023 (inactive)
[14]
  log fold change Tl+ flux: 0.00092 (inactive)
[15]
  log fold change Tl+ flux: 0.0126 (inactive)
[16]
  log fold change Tl+ flux: 0.00359 (inactive)

## CSC(=NCc1ccccc1Cl)NC(N)=N[N+](=O)[O-]
[13]
  log fold change Tl+ flux: 0.0433 (inactive)
[14]
  log fold change Tl+ flux: 0.0594 (inactive)
[15]
  log fold change Tl+ flux: 0.0227 (inactive)
[16]
  log fold change Tl+ flux: -0.0373 (inactive)

## CCOC(=O)c1cncn1[C@H](C)c1ccccc1
[3]
  z-score: 0.0538 (inactive)
[4]
  mean signal: 274 (inactive)
[5]
  red/green cell ratio (normalised): 0.98 (inactive)
[5]; [21]
  normalised cell number: 0.95
[5]; [22]
  normalised cell number: 0.93
[17]
  remaining activity: 122% (inactive)
[18]
  outcome: inactive
[7]
  outcome: inactive
[11]
  remaining NAD: 10 nM (inactive)
[12]
  z-score: -0.35 (inactive)
[13]
  log fold change Tl+ flux: -0.0564 (inactive)
[14]
  log fold change Tl+ flux: -0.0155 (inactive)
[15]
  log fold change Tl+ flux: 0.0279 (inactive)
[16]
  log fold change Tl+ flux: 0.0313 (inactive)

## NCCc1ccccn1
[3]
  z-score: 1.2 (inactive)
[4]
  mean signal: 245 (inactive)
[17]
  remaining activity: 108% (inactive)
[12]
  z-score: 0.8 (inactive) and -0.145 (inactive)
[13]
  log fold change Tl+ flux: 0.0119 (inactive)
[14]
  log fold change Tl+ flux: -0.0155 (inactive)
[15]
  log fold change Tl+ flux: 0.0303 (inactive)
[16]
  log fold change Tl+ flux: -0.0421 (inactive)

## Cc1ccc(S(=O)(=O)N2CN3CCN(C3)C2)cc1
[13]
  log fold change Tl+ flux: -0.0265 (inactive)
[14]
  log fold change Tl+ flux: 0.048 (inactive)
[15]
  log fold change Tl+ flux: 0.0134 (inactive)
[16]
  log fold change Tl+ flux: -0.0275 (inactive)

## N#CC(C#N)=Cc1cccnc1
[13]
  log fold change Tl+ flux: 0.00181 (inactive)
[14]
  log fold change Tl+ flux: -0.0312 (inactive)
[15]
  log fold change Tl+ flux: 6.5e-05 (inactive)
[16]
  log fold change Tl+ flux: 0.025 (inactive)

## O=c1[nH]c(=S)[nH]c(O)c1C=C1C=CC=N1
[13]
  log fold change Tl+ flux: 0.0561 (inactive)
[14]
  log fold change Tl+ flux: 0.0563 (inactive)
[15]
  log fold change Tl+ flux: 0.0242 (inactive)
[16]
  log fold change Tl+ flux: 0.0391 (inactive)

## O=c1c2ccccc2[nH]c(=S)n1-c1ccccc1
[13]
  log fold change Tl+ flux: 0.0064 (inactive)
[14]
  log fold change Tl+ flux: 0.0104 (inactive)
[15]
  log fold change Tl+ flux: 0.0486 (inactive)
[16]
  log fold change Tl+ flux: 0.00834 (inactive)

## CC1CCC[C@H](O)CCCCCc2cc(O)cc(O)c2C(=O)O1 (some centres not stated)
[3]
  z-score: -0.653 (inactive)
[4]
  mean signal: 252 (inactive)
[13]
  log fold change Tl+ flux: 0.0798 (inactive)
[14]
  log fold change Tl+ flux: 0.0166 (inactive)
[15]
  log fold change Tl+ flux: 0.0353 (inactive)
[16]
  log fold change Tl+ flux: 0.0349 (inactive)

## Cc1nnc2n1-c1ccc(Cl)cc1C(c1ccccc1)=NC2
[3]
  z-score: -0.124 (inactive)
[4]
  mean signal: 234 (inactive)
[12]
  z-score: 0.965 (inactive)
[13]
  log fold change Tl+ flux: -0.00299 (inactive)
[14]
  log fold change Tl+ flux: -0.0542 (inactive)
[15]
  log fold change Tl+ flux: -0.0153 (inactive)
[16]
  log fold change Tl+ flux: 0.0351 (inactive)

## O=C1Nc2ccc(Cl)cc2C(c2ccccc2Cl)=NC1O (configuration not stated)
[19]
  inhibition: -16.4%
[20]
  score: 0.78
[3]
  z-score: -0.398 (inactive)
[4]
  mean signal: 233 (inactive)
[12]
  z-score: 0.845 (inactive)

## Clc1ccc(CON=C(Cn2ccnc2)c2ccc(Cl)cc2Cl)c(Cl)c1
[12]
  z-score: -1.88 (inactive)
[13]
  log fold change Tl+ flux: -0.00723 (inactive)
[14]
  log fold change Tl+ flux: -0.00465 (inactive)
[16]
  log fold change Tl+ flux: 0.02 (inactive)

## O=C1CCC2(O)[C@H]3Cc4ccc(O)c5c4[C@@]2(CCN3CC2CC2)[C@H]1O5 (some centres not stated)
[4]
  mean signal: 227 (inactive)

## O[C@@H]1CCCC[C@H]1N1CCC(c2ccccc2)CC1
[3]
  z-score: -0.802 (inactive)
[4]
  mean signal: 231 (inactive)
[17]
  remaining activity: 96.8% (inactive)
[10]; [23]
  z-score: -0.566 (inactive)
[10]; [24]
  z-score: -0.671
[12]
  z-score: -0.07 (inactive)

## NC(=NCc1ccc(Cl)cc1)SCCCc1cnc[nH]1
[3]
  z-score: -0.336 (inactive)
[4]
  mean signal: 232 (inactive)
[17]
  remaining activity: 102% (inactive)
[12]
  z-score: -1.21 (inactive) and 0.08 (inactive)

## CCCCCCCCCOc1ccc2[nH]cc(CCN)c2c1
[3]
  z-score: -2.82 (inactive)
[4]
  mean signal: 264 (inactive)
[12]
  z-score: -1.44 (inactive)

## CN1C(=O)CN=C(c2ccccc2)c2cc(Cl)ccc21
[19]
  inhibition: -7.18%
[20]
  score: 0.95
[3]
  z-score: -0.636 (inactive)
[4]
  mean signal: 240 (inactive)
[12]
  z-score: 1.09 (inactive)
[13]
  log fold change Tl+ flux: -0.0264 (inactive)
[14]
  log fold change Tl+ flux: 0.0209 (inactive)
[15]
  log fold change Tl+ flux: -0.0437 (inactive)
[16]
  log fold change Tl+ flux: 0.0195 (inactive)
